Screens: PubChem, several laboratories
Mtb FBA inh = inhibitors of M. tuberculosis fructose-bisphosphate aldolase | P9WQA3 | purified M. tuberculosis FBA, fluorescence read-out | inhibition, % at 1 µM | 360,000 compounds, 2.3% hits;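 further: 0% = vehicle and 100% = reference inhibitor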
Target sequence (P9WQA3 whole entry, looked up): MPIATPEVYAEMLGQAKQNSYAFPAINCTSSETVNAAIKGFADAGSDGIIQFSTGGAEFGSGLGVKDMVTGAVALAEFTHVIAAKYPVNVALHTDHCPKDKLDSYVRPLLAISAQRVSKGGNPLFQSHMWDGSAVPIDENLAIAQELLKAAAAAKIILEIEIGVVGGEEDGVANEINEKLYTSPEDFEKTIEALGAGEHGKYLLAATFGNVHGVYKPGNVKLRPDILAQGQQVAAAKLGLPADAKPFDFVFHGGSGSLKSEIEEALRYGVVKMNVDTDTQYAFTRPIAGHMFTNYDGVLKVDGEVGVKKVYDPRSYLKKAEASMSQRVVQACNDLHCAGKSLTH
CCHF vOTU inh = blocks the CCHF virus ovarian tumor domain protease. CCHFV vOTU protease, Pep-AMC fluorescence. inhibition, % at 11.5 µM. 370,000 compounds, 0.55% hits. AID 651958; in the data active means inhibition above about 30%; further: 0% = vehicle wells with enzyme and 100% = no enzyme wells
GDH-TPI counter-1 = counter-screen for M. tuberculosis FBA inhibitors: GDH-TPI coupled enzymes; GDH-TPI coupled enzyme counterscreen, NADH absorbance; inhibition, % at 4.8 µM; 360,000 compounds, 1.2% hits; in the data active means inhibition above about 30%;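 further: 0% = DMSO wells and 100% = wells lacking the enzyme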
Vc quorum ag = induces V. cholerae light production without autoinducers | activation, % at 18.7 µM | 350,000 compounds, 0.16% hits | V. cholerae BH1578 lux reporter, luminescence, 6 h; in the data active means activation mostly above about 9.7%, no sharp cut-off
Mtb FBA inh conf = Mtb FBA inhibition, confirmed | shares compounds with Mtb FBA inh | purified M. tuberculosis FBA, fluorescence read-out | inhibition, % at 1 µM | 5,600 compounds, 78% hits | AID 651616;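 further: 0% = vehicle wells and 100% = reference inhibitor wells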
GDH-TPI counter-2 = counter-screen for M. tuberculosis FBA inhibitors: GDH-TPI coupled enzyme inhibition. 5,600 compounds, 81% hits. inhibition, % at 1 µM. shares compounds with Mtb FBA inh. GDH-TPI coupled enzyme counterscreen, fluorescence. AID 652141; in the data active means inhibition above about 10%
GDH-TPI dose = inhibits GDH-TPI coupling enzymes in dose response. shares compounds with Mtb FBA inh. GDH-TPI coupled enzyme assay, fluorescence, artifact counterscreen. IC50, µM. 170 compounds, 79% hits; call rule not given here
Active calls of the source: *; i = inactive; x = no result shown; + = active, no number. An excerpt weighted towards active compounds, which were near 3.9% of everything screened. Unless noted, no stated cut-off is given here; in the data, active means inhibition above about 27%; inactive means the rest.

SMILES | Mtb FBA inh | CCHF vOTU inh | GDH-TPI counter-1 | Vc quorum ag | Mtb FBA inh conf | GDH-TPI counter-2 | others
COc1ccc(-c2cc(-c3ccc(Cl)cc3)c(C#N)c(SCC(=O)O)n2)cc1 | 47.5* | -22.7 | 16.8 | -0.8 | 52.8* | 36.9*
O=C(NN=C1CCCCC1)c1cc(-c2ccccc2)n[nH]1 | 2.1 | 14.0 | -3.4 | i | x | x
CCN(CC)CCCN1C(=O)C(=O)/C(=C(/O)c2ccc(OC)cc2)C1c1ccco1 (stereo not given) | 5.9 | -9.9 | 6.0 | i | x | x
CN(C)CCNC(=O)c1coc(=O)c(Br)c1 | 66.3* | -38.8 | 10.0 | -0.2 | + | +
COc1ccc(-c2cc(-c3ccccc3)c(C#N)c(SCC(=O)O)n2)cc1 | 46.8* | -1.8 | 16.9 | -0.5 | 19.1 | 10.0 | GDH-TPI dose=2.46*
Cc1c(NS(=O)(=O)c2ccc(N=NN(C)C)cc2)c(=O)n(-c2ccccc2)n1C | -0.1 | -0.4 | 17.4 | -1.2 | x | x
Cc1ccc(C(=O)N2CCN(c3ccc(N4CCOCC4)nn3)CC2)cc1 | 37.4* | -38.8 | -6.5 | -1.4 | + | +
COc1ccc(OC)c(N2C(=O)CCCC2=O)c1 | -2.9 | 7.4 | -7.1 | 1.5 | x | x
COc1cccc(/C=C/C(=O)OCC(=O)NCCc2ccccc2)c1 | 27.8* | 1.2 | -8.0 | -0.5 | + | 181.7*
COc1ccc(C=NNC(=O)c2ccccc2NS(=O)(=O)c2cccs2)cc1O | 4.1 | 10.1 | 25.8 | i | x | x
CNc1cncc(-c2ccc(F)cc2F)n1 | 111.5* | -200.3 | 14.3 | -0.9 | 103.7* | 67.7*
CC1(Cc2cc(Cl)ccc2C(F)(F)F)C(=O)Nc2ccc(OC(F)(F)F)cc21 (stereo not given) | -3.3 | x | 7.1 | -0.8 | x | x
CCc1nn2c(N3CCOCC3)cc(C)nc2c1-c1ccccc1 | -0.3 | -2.7 | -2.2 | -2.2 | x | x
Cc1c(-c2ccccc2)nnn1-c1ccc(F)cc1F | -1.5 | 5.0 | -1.3 | i | x | x
CN(CC(=O)Nc1ccc(F)cc1)C(=O)COC(=O)c1cccc(N(C)C)c1 | -3.3 | 10.8 | 10.5 | -0.6 | x | x
Clc1ccccc1-c1cccc2nccn12 | 34.9* | -14.1 | -4.9 | 0.7 | 0.1 | -4.6
COc1ccc(O)c(C(=O)CC(=O)c2ccc(F)cc2)c1 | 80.5* | -38.4 | 15.5 | -6.2 | 79.5* | 52.0*
CC1(C)Cc2c(cnn2-c2ccccc2)-c2c1c1ccccc1n2CC(O)CBr (stereo not given) | 30.6* | 16.1 | 0.0 | i | 162.8* | 107.5*
COc1ccc(NC(=O)CCNC(=O)Cn2cnc3ccccc3c2=O)cc1OC | 2.4 | -2.5 | 8.1 | i | x | x
Cc1nc2c(=O)n(C)c(=O)n(C)c2nc1Cl | 39.0* | 5.0 | 6.1 | i | 63.2* | 44.0*
CCCN(CCC)C(=O)c1cc2c(=O)n3cccc(C)c3nc2s1 | 29.8* | -46.3 | 24.0 | i | 137.2* | 98.0*
COc1ccc2c(c1)c(=O)oc1c(C)c(OCc3cc(C(=O)O)oc3C)ccc12 | 43.2* | -24.3 | 3.1 | 2.1 | -4.0 | -7.3
O=C(CSc1nnc(NC(=O)c2cc(Br)ccc2Cl)s1)NCC1CCCO1 (stereo not given) | -1.6 | -5.1 | 1.4 | i | x | x
C/C(=N\NC(=O)c1ccncc1)c1cc2ccccc2oc1=O | -2.3 | -12.1 | 2.2 | -0.3 | x | x
Cn1c2ccccc2c2c(C(=O)NCCCN3CCCC3=O)cn(C3CCCCC3)c(=O)c21 | 35.5* | -17.4 | 12.0 | i | 98.0* | 85.0*
SMILES | Mtb FBA inh | CCHF vOTU inh | GDH-TPI counter-1 | Vc quorum ag | Mtb FBA inh conf | GDH-TPI counter-2 | others
Cc1cc(=O)oc2cc(OCC(=O)N3CCN(C(=O)c4ccco4)CC3)ccc12 | 27.5* | -8.8 | -0.9 | i | 78.5* | 67.9*
N=c1c(C(=O)NC2CCCCC2)cc2c(=O)n3ccccc3nc2n1Cc1ccc(F)cc1 | 39.6* | -32.6 | 3.5 | -6.7 | 70.0* | 50.6*
CCC(=O)NC(=S)Nc1ccc(-c2nc3ccc(C)cc3s2)cc1 | -1.4 | -4.2 | -7.4 | i | x | x
O=C1c2ccccc2NC(c2ccccn2)N1c1ccccc1F (stereo not given) | 61.7* | -79.9 | 3.4 | -0.7 | + | 199.0*
Cc1c(SCCO)c(=O)[nH]c2cc3c(cc12)OCO3 | 34.9* | -39.3 | 17.1 | i | 126.6* | 119.9*
COc1cccc(/C=C/C(=O)OCC(=O)NC2CC2)c1 | 27.8* | -15.2 | -1.1 | i | -0.8 | -3.2
COC(=O)c1ccc2nc(-c3cccc(N)c3)cn2c1 | -2.6 | -9.1 | 25.6 | i | x | x
CCCn1nc2cc(C(=O)NCc3ccc(C)cc3)ccc2c1OCC | 52.0* | -35.3 | 1.4 | i | 85.6* | 62.9*
Nc1cc(Cl)ccc1C(=O)OCC(=O)N1CCCCCC1 | 60.4* | -54.6 | 8.2 | 3.2 | -7.4 | -7.8
Cc1ccc(C)c(N2CCN(C(=S)Nc3ccc4nc(N5CCOCC5)cc(C)c4c3)CC2)c1 | 26.9* | -21.2 | 9.3 | i | 89.1* | 64.1*
CCc1ccc(C(=O)CSc2nnc(C3CC3)n2C2CC2)cc1 | 1.1 | 12.5 | 3.0 | -1.3 | x | x
Cc1ccc(-c2nc3c(c(=O)[nH]c(=O)n3Cc3ccccc3)n2C)o1 | 36.2* | -5.8 | 7.7 | -0.3 | 98.4* | 114.6*
CCCc1c2ccccc2nc2ccccc12 | 50.0* | -66.7 | 8.1 | -0.6 | 38.4* | 33.6*
FC(F)(F)c1nc2nc(Cl)c(Cl)nc2n1CCCN1CCOCC1 | 47.6* | -88.1 | 20.4 | i | + | +
COc1cc2ccccc2cc1C(=O)N1CCN(C(C)=O)CC1 | 1.4 | 3.2 | 6.1 | i | x | x
COc1ccc(NC(=S)Nc2cccc3ccccc23)cc1OC | 41.5* | -2.9 | 7.2 | -0.7 | 35.2* | 33.1*
CCOc1ccc(S(=O)(=O)N2CCN(S(=O)(=O)c3ccc(OCC)cc3)C(C)C2)cc1 (stereo not given) | -0.8 | 2.6 | 7.0 | i | x | x
Cc1ccc(-c2cc(C(=O)OCC(=O)NC3CC3)c3ccccc3n2)cc1 | 36.5* | -4.4 | 9.2 | -0.8 | 95.5* | 81.2*
C=CCNc1nc(NCc2ccccc2)c(C#N)c2c1CN(C)CC2 | 71.4* | -53.2 | 13.7 | x | 58.5* | 51.8*
CN(C)CC1CC/C(=C\c2ccc(O)cc2)C1=O (stereo not given) | -7.6 | 10.6 | 12.1 | i | x | x
O=C(O)CCCc1ccc2ccc3cccc4ccc1c2c34 | 55.9* | 2.9 | 35.3* | -8.3 | + | +
Cc1nnsc1-c1nc2ccccc2[nH]1 | 81.3* | -55.6 | 12.9 | i | 16.8 | 3.2
